# In all, about 59,000 sequences were measured (the read-out: median about -0.00055, lowest 2% from about -2 on). The entries come from a sample that favours the lowest values as a whole.
# Assay: Identification of proteins required for the processing of the EWS-FLI1 nascent transcript;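 note: robust z of luciferase light less the median z of siRNAs with the same seed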
# Details: TC32 Ewing sarcoma NR0B1-luc vs CMV-luc (EWS-FLI1 target promoter against control promoter), 48 h; screened at 20 nM (by protocol)
# How it was run: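 Three siRNAs per gene, each in a separate well at 20 nM, were transfected into TC32 cells bearing either reporter construct. Luminescence was measured two days on, and per-gene comparison relied on seed-corrected Z values.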
row,Sequence,seed-corrected z-score
1,UUGGUAGAUAUGAUCUUCG against TCEA3,0.375
2,AGAGUUAAAACUGGAGGCG against POU2F3,0.349
3,AUAGUAAUCAUCCAGAGCA against ARHGEF35,-0.685
4,AUCCGAACCAGGUAGACAC against PRTG,0.374
5,ACGGCCUCCACUAUGUUUC against RPS26P31,0.368
6,UUUCCGAUGAUGGUAACCA against OR7C2,0.217
7,UGUAUCCUAAGGUAUCGGC against VWA8,-0.221
8,UAGGUUACGUGUCCAGAGG against NR2F6,-0.85
9,UGGUUAUUAAUGGUGCACC against ELF2,-2.8
10,UAUCUUGCAUAAGUCUUGU against XRCC6BP1,1.28
11,ACAGUACAUAGUAGGGUGG against PRR34,-2.82
12,AAUGAUGAAUCCACCUUCG against ARMC10P1,-0.435
13,ACAGAUAUAACACUCAUCG against ANO10,-0.322
14,UCGGUUGAAACAUUUGUGG against IPO11,0.941
15,AAAGUUUCACUCUUUCUGG against TPT1P8,-0.645
16,UACGUGAGCUGUGAUGAGC against IRF4,-0.522
17,UAUUUGUUUCACCUCACUG against DNAJC8,1.25
18,AAGUUCAUAAGAUUCCAUG against MGP,0.212
19,AUAGGCAGCAGUGCACUCG against 5-Sep,-1.81
20,UCCCAGACUUUGACCAUGC against WDR38,-2
21,UUUUCUAAUAUGCUAACUG against BMP8A,-0.422
22,UUAACAUGCAAGAAAUGUC against SPO11,2.19
23,AUUUCUUUCAUAGUCACCG against RASL11B,-0.122

row,Sequence,seed-corrected z-score
1,AUCCAGUUAAUUCCAGAUG against NUDT1,-3.9
2,UAUGACAUCGGAGACCUUC against MEN1,0.259
3,UGGGUUCCCAGUAACACUC against RPRD2,-0.107
4,AAUUCUUCAAAACUAACUU against S100G,0.467
5,AUAUUUCAAGGCAAGCUUC against DNAJC5,0.415
6,UCCUGGUUAAAUAGGAAGG against BLID,-0.822
7,UAUCUUGAUCUGCCUCUCC against HOXB6,0.291
8,ACCUGUCAAAGAGCAAAGC against AMD1P3,0.646
9,UGCGGUUGACCGUAUAGAC against KBTBD13,-2.49
10,UAGUGAUAGAUACUGUUCC against HGF,-0.568
11,AGUUGUCCAACCAAUAGUC against EDRF1,-3.95
12,UUUUGUGCAUAGACCAUAG against DHRS12,-0.542
13,UAUUCGAGCGCAGUGCUGG against C10orf67,-0.133
14,UAUAGAUGCGAAUCCUUUC against C17orf97,-0.421
15,UAGUUGAAGAGGGCGUGGG against TAS1R3,-0.153
16,UACUCUAUCCGCUGUGCCC against RCC2,-0.853
17,AAAUAAAACGUACAAAUAC against SCRT1,0.713
18,UUUAUAGUUGGUUAGGUUC against EPB42,-0.0918
19,AGUACUACCAAAGAGAUGG against TBC1D23,0.0728
20,AUACUCCACACCACAAAGC against LTB4R,0.354
21,UCAGGUUGAUGAAAUGGGC against PRDM15,-0.519
22,UCCAGAAGCUGGAUGGUCC against GALE,-0.197
23,UAUGGUAAUAGUCCUCCAG against FNDC9,-0.0743

row,Sequence,seed-corrected z-score
1,AAAAGGUAAACAGUGCUGG against HCAR1,-2.61
2,AACGGAAAUGCUGACAUCG against EPRS,-0.386
3,UAGUUGUCCAACAUUGGUU against ZNF99,-3.24
4,UGAUCUAUGAGUACGUCCG against SBNO1,-0.107
5,UCGUGGUCUUCUAUUGUUC against GRB14,-0.556
6,UGAUUGGUUACUGCCCAGG against TAS2R20,-4.87
7,UUAGCUUCCUCCAAAAUGC against LOC342293,1.1
8,UACAUGAGCCUUGAUCUGG against FAU,1.08
9,AUCCAGAUUAGUUUCCCUC against VIM,-2.52
10,AACGAUGAUAGAAUUUACG against CLEC16A,-2.32
11,UUGGUUAACCAGGUUCACC against LOC390282,-2.14
12,UGGUUUAUCAGUUUCAAUG against ARCN1,-4.37
13,UUGGGUAAAAGACAGUUGA against TKT,-0.555
14,AAAGUCAUCAGCAAUUUGG against OR10G8,-1.41
15,AGCUUUUCCAAAACCGUGC against NGDN,2.14
16,UCUUUGAGCAGCUUCCAGC against SOX4,-5.6
17,UUUGCCUAGACUAUGCUUG against PPARGC1B,-1.6
18,UGAGUGUAGAGCAGCCACU against NEU2,-2.8
19,UCUCGAAUGAGAAUGCUCC against CSTF3,-0.0852
20,UCCGUAUCCAGCUCGUCCU against NXNL1,-1.17
21,UAAGCGAUCCAUAUCAAAC against PROX1,0.491
22,AUGGAGGUAAUGACGAUCA against UPK3B,-2.86
23,AAAGGUCCCAGAGUACAUG against SLC25A20,0.174

row,Sequence,seed-corrected z-score
1,UCAGCACACUGUCAGGUAC against USB1,0.878
2,AUACUUGACAUCACCAACC against CDKL2,-0.981
3,UUCAGCACCACGCAGUUGC against C12orf65,0.924
4,UUGGGAUUAACACUUGUGA against LINC00851,-2.42
5,UUCUUCUACAGGCUUGAGG against SMNDC1,-0.35
6,UACUUUCGCCUCCUCAUCC against CCDC89,1.17
7,UACUGCUAGAUUGAGAUCC against KDM5D,-2.31
8,UGAGAGUUAAAGGCCUUUC against ABHD14A,-2.97
9,AUCGGUAGCAGUGAACAUG against LPP,-0.942
10,AAUUCCAUGAGGGCCUUCC against CDKN2AIPNLP1,-2.53
11,UCAGUGGAAGGAAUCCUCA against OR13C8,1.06
12,UUCUCUUCAACAAGUGACA against C6orf201,-2.08
13,UAGUAUGCGGUGGUGAUGG against RAB3A,-0.77
14,UCAGAUUUCAGACCGCCCA against LINC00668,0.167
15,AACCUGAUAAUAACCAGAU against FAM96A,0.457
16,UUCUUGAGAAGCAGGUUCU against STAT6,-0.716
17,UACUUUGUUAUAGGAUCUC against CWC22,-0.653
18,AAGAGAAUCAAAAUAGUGG against GPR63,-0.548
19,UUGAAGUUCAUUAGUCUCC against AK5,-0.322
20,UGAUCGUACAGGUGCAUCG against IL1B,-0.147
21,AGUCUGAAUACCAUCCUUC against GATA1,-0.386
22,UUCUUCUAAAACAUCCUCG against GLE1,-0.174
23,UGAGGUACUCGCUUUCCUG against TCTE1,-0.587

row,Sequence,seed-corrected z-score
1,UUUUCUGCCUGAUCUAACU against MAP3K7CL,0.11
2,AGCAGUAUAAAACAGGAGC against TIPARP,0.177
3,UCUGGUUUUAGUAUUCUUA against NBEAL1,-0.389
4,UGAAGUAAUGGUGAGAGGG against CRYAB,0.664
5,UCCGGAUAUACUGUGCUUC against PCMTD2,0.0601
6,UAUUUACCAGGCUCUGUGG against FAM47A,0.667
7,UUCUGGUAUACGUGUUUCG against TNFSF8,0.471
8,UAGGUAGAAGUGAUUGUUC against ZFAND4,0.956
9,AACUUUUCACUGGUGACCC against C7orf55,-0.00837
10,AUUUGGACCAGUAUGCUUC against HNRNPH1,-2.98
11,UGUGGAAACAUUGAUCUGC against PRPF4,-1.56
12,UGUUUCUCUGACUUGAGUG against IFI27L2,-2.28
13,UGAACAGUCGCCGCUCUCU against ZNF418,0.482
14,UCGAAGUUUACUGCGGUCC against HINFP,-2.19
15,UCAGUGCACGCAACUGUGU against TNXB,0.0625
16,AGGGUAUUUACCUUCUUGC against LOC729696,-2.56
17,UAGGUUGGAGAAUUGUUCC against T,-0.372
18,UCAGUUUGUAGUCAGAGCC against AP3S2,0.309
19,UAUGUUGUCACUAGUCAGC against PNPLA7,-0.38
20,UGGUUGUUAAAGGUCAUGG against HIPK2,-2.07
21,UCACUUGAUAACAAUCUCC against ZCWPW2,-0.645
22,UACCGAUUGUGAAUGAACC against NHS,-17
23,UAUAUCAUCAAGCGUAACC against TCF20,-1.21

row,Sequence,seed-corrected z-score
1,UUCUCAUCAAGCUGUCUCC against SH3RF2,0.136
2,UCUCCUUACAUAACACUUC against EPHX2,0.0978
3,UUCGUUAGGUUUCCUUUCG against HIVEP2,-0.393
4,UAGCCCUCACCAUAGAUGC against SYNGR2,0.181
5,UCAGUUUGCAAUUAGGCAG against LOC113230,0.933
6,AUAGUUGCAAUCAAACGAG against SFT2D2,-3.87
7,AACUAGAAUAAAGAAGAUG against SLC6A9,0.0838
8,UUUGUUCUGGAUGCCCUGC against WARSP1,0.407
9,UUAGAGUAAGUAAAUAUCC against RPS18P5,-0.219
10,UUGCAUUUUCAGGUACUUG against RDH5,-0.555
11,UUUGUGCUUAACUGGCUGG against RPL12,-2.56
12,UGGUUAGCAAUGCAUAUUC against SV2C,0.364
13,UUUCUGAUCAUCUUGGUCC against SAFB,-0.16
14,UCUGGUUCUUGUUCAAGUG against PCDH17,-1.28
15,UACAGGGACACCACCUUGC against BOK,-0.14
16,UGCAUUCCCACCAAUGUUG against EIF2B2,-0.2
17,UUUCCUUCCAACUCUGCGC against ZNF835,-1.63
18,UCUGCUUUGUCUCUCAGCC against FAM92A1,-2.84

# Reference: PubChem BioAssay AID1159506 (National Center for Advancing Translational Sciences (NCATS), 2015)
